Test results published in PubChem BioAssay AID588773 (The Scripps Research Institute Molecular Screening Center, 2011).
Active and inactive are the calls of the source.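 How the source made its calls: active means inhibition of plasma PAF acetylhydrolase at a set limit or more at 0.1 µM, with tenfold selectivity over all off-targets; inactive means inhibition below the limit or weaker selectivity.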

Assay: competitive ABPP of pPAFAH versus proteome off-targets – biochemical, gel-based, FP-Rh fluorescence, mouse, HTS hit compounds, selectivity assay for pPAFAH inhibitor project, late-stage follow-up (AID 588773)
Conditions: MW 32 kDa protein, at 10 µM

outcome, inactive:
O=C(/C=C/c1cccs1)c1cc(Br)ccc1OC(=O)N1CCOCC1
CCCCOC(=O)c1ccc(OC(=O)N2CCOCC2)cc1
O=C(Oc1ccc(-c2ccccc2)cc1)N1CCCCC1
O=C(CCCSc1ccc(Cl)cc1)Nc1cc(S(=O)(=O)N2CCOCC2)ccc1O
O=C(Oc1ccc(-c2ccccc2)cc1)N1CCOCC1
O=C(Oc1nsnc1N1CCOCC1)N1CCOCC1
O=C(Oc1ccc(Oc2ccccc2)cc1)N1CCC(O)CC1
